The values that follow come from PubChem BioAssay (EPA / NIEHS).

A short description of assay [1]: ATG_CMV_CIS: Attagene CIS-FACTORIAL HepG2 Assay for human CMV (Internal Marker) (AID 2282928).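 Note: endpoint acts as a background internal control marker rather than a target.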 The settings on record: HepG2 CMV promoter reporter, transcription factor profiling; actives raise or lower the signal. The essentials: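 Endogenous transcription factor activity read in HepG2 via transfected cis-promoter reporter units. After 24 h dosing, reporter mRNA measured by RT-PCR/capillary electrophoresis; gain or loss of signal fit relative to DMSO.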

Assay [2] in a line: ATG_DR4_LXR_CIS: Attagene CIS-FACTORIAL HepG2 Assay for human Liver X Receptor (LXR), DR4 submotif (AID 2282929). The note with it: HepG2 Attagene DR4 cis-reporter, mRNA transcription; actives raise or lower the signal. Summed up:
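Total RNA from 24 h-treated, MRTU-transfected HepG2 cells underwent reverse transcription, PCR, fluorescent primer extension and restriction digestion before capillary electrophoresis. Both increases and decreases in reporter signal were fitted against DMSO.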

The nature of assay [3]: ATG_AP_2_CIS: Attagene CIS-FACTORIAL HepG2 Assay for human Activator Protein 2 (AP-2) (AID 2282932). The note with it: HepG2 AP-2 cis-reporter, Attagene transcription factor profiling; actives raise or lower the signal. Summed up: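 HepG2 cells transiently transfected with cis-element reporter units and exposed for 24 h. Reporter mRNA measured by RT-PCR, FAM labelling, HpaI digestion and capillary electrophoresis. Changes in either direction fitted relative to DMSO.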

For assay [4], the target named is Transcription factor E2F1 (Homo sapiens) (UniProt Q01094). Briefly: ATG_E2F_CIS: Attagene CIS-FACTORIAL HepG2 Assay for human E2F Transcription Factor 1 (AID 2282935). The settings on record: HepG2 Attagene cis-reporter, E2F reporter RNA transcripts; actives raise or lower the signal. The essentials:
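Endogenous E2F1 activity read through cis-promoter reporter units transfected into HepG2. After 24 h compound treatment, reporter mRNA measured by RT-PCR, HpaI digestion and capillary electrophoresis. Bidirectional fit versus DMSO.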

Assay [5] is described as follows: ATG_M_61_CIS: Attagene CIS-FACTORIAL HepG2 Assay for M61 Transcription Factor (Internal Marker) (AID 2282937). The settings on record: HepG2 Attagene CIS-FACTORIAL M61 internal marker reporter; actives raise or lower the signal. Summed up: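 Transfect HepG2 with MRTUs; dose 24 h; isolate RNA; reverse-transcribe with DNase I treatment; PCR-amplify, FAM-label and cut with HpaI for 2 h at 37 C; resolve by CE. Bidirectional fitting against DMSO.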

The nature of assay [6]: ATG_EGR_CIS: Attagene CIS-FACTORIAL HepG2 Assay for human Early Growth Response 1 (EGR1) (AID 2282938). The note with it: HepG2 Attagene CIS-FACTORIAL EGR reporter mRNA; actives raise or lower the signal. Summed up:
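After a 24 h treatment of transiently transfected HepG2 cells, total RNA was reverse-transcribed and reporter sequences PCR-amplified, labelled and run on capillary electrophoresis. Reporters sit under cis-regulatory promoters sensing endogenous factors.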

Assay [7] in a line: ATG_Ets_CIS: Attagene CIS-FACTORIAL HepG2 Assay for human Erythroblast Transformation Specific (ETS) (AID 2282941). The note with it: HepG2 ETS cis-reporter transcription, actives raise or lower the signal. The essentials:
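Steps: transfect HepG2 with multiple reporter units; treat compound 24 h; isolate RNA, DNase-treat, reverse-transcribe; PCR-amplify, label with 6-FAM, digest with HpaI; separate by capillary electrophoresis. Activity fitted both directions versus DMSO.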

The target of assay [8] is Hepatocyte nuclear factor 3-beta (Homo sapiens) (UniProt Q9Y261). Briefly: ATG_FoxA2_CIS: Attagene CIS-FACTORIAL HepG2 Assay for human Forkhead box A2 (FOXA2) (AID 2282942). The settings on record: HepG2 cis-reporter transcription factor activity, 24 h; actives raise or lower the signal. Summed up:
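24 h dosing of HepG2 bearing cis-reporter constructs; mRNA readout by RT-PCR/CE fluorescence; bidirectional fit, DMSO baseline.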

The nature of assay [9]: ATG_FoxO_CIS: Attagene CIS-FACTORIAL HepG2 Assay for human Forkhead box O (FoxO) (AID 2282943). The note with it: HepG2 Attagene cis-reporter, FoxO element, mRNA; actives raise or lower the signal. Summed up: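 Read-out: fluorescence of 6-FAM-labelled reporter cDNA fragments resolved by capillary electrophoresis. Transiently transfected HepG2 cells were dosed for 24 h; activity fitted in both directions relative to DMSO controls.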

Assay [10] can be described thus: ATG_GATA_CIS: Attagene CIS-FACTORIAL HepG2 Assay for human GATA Binding Protein (AID 2282944). The note with it: HepG2 GATA cis-element reporter, Attagene multiplex mRNA; actives raise or lower the signal. The essentials: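 DMSO serves as negative control and baseline for bidirectional fitting of reporter mRNA changes. HepG2 cells bearing transiently transfected cis-promoter reporters were exposed 24 h; transcripts detected via RT-PCR and capillary electrophoresis.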

Assay [11] in a line: ATG_ISRE_CIS: Attagene CIS-FACTORIAL HepG2 Assay for human Interferon Regulatory Factor 1 (IRF1) binding to an Interferon-Stimulated Response Element (ISRE) (AID 2282948). The note with it: HepG2 ISRE cis-reporter (Attagene), mRNA transcription readout; actives raise or lower the signal. The essentials:
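Transfected HepG2 (multiple reporter transcription units, cis elements) dosed 24 h. RNA → oligo(dT) RT → PCR → 6-FAM primer extension → HpaI → CE. DMSO = negative control/baseline.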

The nature of assay [12]: ATG_M_32_CIS: Attagene CIS-FACTORIAL HepG2 Assay for M32 Transcription Factor (Internal Marker) (AID 2282949).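 Note: background control marker of the multiplexed CIS panel rather than a real target.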 The note with it: HepG2 Attagene cis-factorial M32 reporter, mRNA; actives raise or lower the signal. Summed up:
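Fluorescent capillary electrophoresis peaks of HpaI-digested, FAM-labelled RT-PCR reporter products give the signal. Source: transiently transfected human liver HepG2 cells, 24 h after chemical dosing; bidirectional fitting against DMSO.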

Assay [13] is described as follows: ATG_MRE_CIS: Attagene CIS-FACTORIAL HepG2 Assay for human Metal Responsive Element (MRE) (AID 2282954). The note with it: HepG2 MRE cis-reporter transcription, Attagene multiplex; actives raise or lower the signal. The essentials: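 HepG2 cells transiently transfected with cis-element-driven reporter units; mRNA measured 24 h after dosing. Reporter transcripts quantified by RT-PCR, FAM labelling, HpaI digestion and capillary electrophoresis; bidirectional fit versus DMSO.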

In assay [14] the target is Paired box protein Pax-6 (Homo sapiens) (UniProt P26367). Put plainly: ATG_Pax6_CIS: Attagene CIS-FACTORIAL HepG2 Assay for human Paired Box 6 (PAX6) (AID 2282956). The note with it: HepG2 CIS-FACTORIAL PAX6 reporter transcription, RNA readout; actives raise or lower the signal. The essentials: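 Transient MRTU transfection of HepG2 → compound exposure 24 h → TriZol RNA, oligo(dT) RT → PCR, 6-FAM primer extension, HpaI cut → capillary electrophoresis; activity fitted both directions against DMSO.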

Assay [15] in a line: ATG_PXRE_CIS: Attagene CIS-FACTORIAL HepG2 Assay for human Pregnane X Receptor Element (PXRE) (AID 2282957). The note with it: HepG2 Attagene CIS-FACTORIAL PXRE reporter, mRNA; actives raise or lower the signal. The essentials:
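Transiently transfected HepG2 cells were dosed and incubated for 24 h. RNA was then isolated, DNase-treated, reverse-transcribed and reporter sequences amplified. Labeled, HpaI-digested fragments were quantified by capillary electrophoresis against DMSO.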

Assay [16] in a line: ATG_Sox_CIS: Attagene CIS-FACTORIAL HepG2 Assay for human SRY-box transcription factor (SOX) (AID 2282960). The settings on record: HepG2 Attagene cis-factorial SOX reporter, mRNA; actives raise or lower the signal. Summed up: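 HepG2, cis reporter units, 24 h exposure. Reporter mRNA: RT-PCR → FAM labelling → HpaI → CE fluorescence. Bidirectional fit vs DMSO.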
Assay [17] can be described thus: ATG_SREBP_CIS: Attagene CIS-FACTORIAL HepG2 Assay for human Sterol Regulatory Element Binding (SREBP) (AID 2282962). The settings on record: HepG2 Attagene cis-factorial SREBP reporter, mRNA; actives raise or lower the signal. Summed up:
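Transfected HepG2 (cis-regulated reporter library, endogenous TFs) → compound 24 h → total RNA → oligo(dT) RT → reporter-specific PCR → FAM primer extension, HpaI cut → CE fluorescence. Fit bidirectional vs DMSO.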

Assay [18] in a line: ATG_TCF_b_cat_CIS: Attagene CIS-FACTORIAL HepG2 Assay for human T-Cell-Factor with beta-catenin (TCF/b-cat) (AID 2282965). The note with it: HepG2 TCF/beta-catenin cis-reporter transcription, actives raise or lower the signal. Summed up:
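HepG2, transient MRTU transfection, cis-element-driven reporters (endogenous TFs). 24 h compound exposure. Readout: reporter mRNA by RT-PCR + 6-FAM primer extension, HpaI digest, capillary electrophoresis. Gain/loss fit vs DMSO baseline.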

Assay [19] in a line: ATG_TAL_CIS: Attagene CIS-FACTORIAL HepG2 Assay for human TAL Basal Promoter (AID 2282966).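 Note: background control endpoint measuring basal TAL promoter reporter mRNA not a specific factor.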 The note with it: HepG2 Attagene cis-factorial TAL promoter reporter; actives raise or lower the signal. The essentials:
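Readout: reporter mRNA, fluorescence by CE. System: HepG2, transient multi-reporter transfection, endogenous TF activity. Exposure: 24 h. Analysis: bidirectional, DMSO-normalized; background control.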

Assay [20] in a line: ATG_TGFb_CIS: Attagene CIS-FACTORIAL HepG2 Assay for human Transforming Growth Factor (TGF) (AID 2282967). The settings on record: HepG2 Attagene CIS TGFb reporter, mRNA transcription; actives raise or lower the signal. The essentials: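 Transcript-level reporter readout: HepG2 transfectants, 24 h exposure, RNA to cDNA, reporter-specific PCR, fluorescent primer extension, capillary sizing against ROX standards. Gain- or loss-of-signal relative to DMSO.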

Calls of active or inactive are those of the source. Rule for the calls: active = hit-call score of the fitted dose curve at least 0.9, where 1 is the maximum; inactive = score below 0.9.

Transcription factor E2F1 (Homo sapiens), sequence (Q01094 whole entry, looked up): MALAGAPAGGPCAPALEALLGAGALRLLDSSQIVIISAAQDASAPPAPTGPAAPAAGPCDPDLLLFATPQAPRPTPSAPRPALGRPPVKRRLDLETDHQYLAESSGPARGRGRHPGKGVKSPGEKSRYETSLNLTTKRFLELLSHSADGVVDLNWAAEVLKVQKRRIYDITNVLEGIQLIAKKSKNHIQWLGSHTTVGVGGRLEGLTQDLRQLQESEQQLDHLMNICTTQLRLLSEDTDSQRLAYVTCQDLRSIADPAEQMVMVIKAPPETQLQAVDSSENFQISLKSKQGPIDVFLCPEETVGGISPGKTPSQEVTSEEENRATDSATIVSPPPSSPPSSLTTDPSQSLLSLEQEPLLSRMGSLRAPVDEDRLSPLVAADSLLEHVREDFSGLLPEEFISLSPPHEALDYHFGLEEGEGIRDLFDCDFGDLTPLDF
Paired box protein Pax-6 (Homo sapiens), sequence (P26367 whole entry, looked up): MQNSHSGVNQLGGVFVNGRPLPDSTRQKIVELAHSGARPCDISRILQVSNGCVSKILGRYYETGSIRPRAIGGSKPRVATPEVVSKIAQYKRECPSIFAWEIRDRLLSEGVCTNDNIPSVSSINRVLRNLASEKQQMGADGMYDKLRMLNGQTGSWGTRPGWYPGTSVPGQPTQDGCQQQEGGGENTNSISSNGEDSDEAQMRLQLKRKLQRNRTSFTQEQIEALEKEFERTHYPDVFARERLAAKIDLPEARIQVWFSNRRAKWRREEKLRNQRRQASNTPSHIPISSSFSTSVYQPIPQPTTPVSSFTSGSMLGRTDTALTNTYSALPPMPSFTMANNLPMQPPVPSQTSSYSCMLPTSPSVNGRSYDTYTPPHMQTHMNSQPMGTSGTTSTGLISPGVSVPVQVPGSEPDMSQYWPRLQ
Hepatocyte nuclear factor 3-beta (Homo sapiens), sequence (Q9Y261 whole entry, looked up): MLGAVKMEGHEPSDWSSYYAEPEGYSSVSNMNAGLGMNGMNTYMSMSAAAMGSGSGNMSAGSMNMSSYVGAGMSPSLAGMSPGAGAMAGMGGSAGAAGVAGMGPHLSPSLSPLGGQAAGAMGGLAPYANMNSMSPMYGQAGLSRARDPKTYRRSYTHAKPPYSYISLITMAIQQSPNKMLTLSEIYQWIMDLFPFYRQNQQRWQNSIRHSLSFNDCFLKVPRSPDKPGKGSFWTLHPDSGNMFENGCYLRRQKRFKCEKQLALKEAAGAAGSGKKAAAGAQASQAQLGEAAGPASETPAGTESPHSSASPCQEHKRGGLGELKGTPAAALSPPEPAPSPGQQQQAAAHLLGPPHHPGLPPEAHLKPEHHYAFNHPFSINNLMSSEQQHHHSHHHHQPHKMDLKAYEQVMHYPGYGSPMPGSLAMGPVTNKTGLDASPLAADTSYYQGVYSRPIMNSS

In the case of `CCCCOP(=O)(O)OCCCC`, the compound was classed as inactive in [1], in [2], in [3], in [4], in assay [5] and in [6]. Also, the result in [7], in assay [8], in assay [9], in assay [10], in assay [11] and in assay [12] was inactive. Besides, the result in assay [13], in assay [14], in [15], in assay [16], in assay [17] and in assay [18] was inactive. For the same compound, the call in assay [19] and in [20] was inactive.

`C=CCO`: the compound was classed as inactive in assay [1], in assay [2], in assay [3], in [4], in [5] and in assay [6]. The compound was called inactive in [7], in assay [8], in assay [9], in assay [10], in assay [11] and in [12]. For the same compound, the result in assay [13], in assay [14], in assay [15], in assay [16], in assay [17] and in assay [18] was inactive. Moreover, the call in assay [19] and in assay [20] was inactive.

What is called AC50 is the concentration giving half of the maximal activity seen. Turning to `Nc1ccccc1C(=O)Oc1ccc2ccccc2c1`, the half-maximal activity concentration (AC50) in assay [1] was 77 µM (active); in [2] it was 63.9 µM (active); in [3], 66.8 µM (active); in assay [7], 75.7 µM (active); in assay [9] it was 147 µM (active); in assay [10], 143 µM (active). For the same compound, the AC50 in [13] is 67.2 µM (active); in assay [14], 46.9 µM (active); in assay [16] it was 166 µM (active); in assay [17], 65.5 µM (active); in assay [18], 164 µM (active); in [19], 116 µM (active). In addition, the half-maximal activity concentration (AC50) in [20] is 12 µM (active). The compound was called inactive in assay [4], in [5], in assay [6], in [8], in assay [11] and in assay [12]. Besides, in assay [15], the outcome was inactive.

In the case of `N#CC(c1ccccc1)c1ccccc1`, the compound was called inactive in [1], in [2], in [3], in [4], in [5] and in assay [6]. Moreover, the call in assay [7], in [8], in [9], in assay [10], in assay [11] and in [12] was inactive. Also, the outcome in assay [13], in assay [14], in assay [16], in [17], in assay [18] and in assay [19] was inactive. Also, in assay [20], the call was inactive. In addition, the AC50 in assay [15] was 11.1 µM (active).

As to `O=S(=O)(O)OOS(=O)(=O)O`, the compound was called inactive in assay [1], in [2], in [3], in [4], in assay [5] and in [6]. Also, the compound was classed as inactive in assay [7], in assay [8], in assay [9], in assay [10], in assay [11] and in [12]. Further, the result in [13], in [14], in [16], in assay [17], in [18] and in assay [19] was inactive. In assay [20], the compound was classed as inactive. Moreover, the AC50 in assay [15] was 56.7 µM (active).

As to `CCCOC(=O)c1ccccc1C(=O)OCCC`, the outcome in assay [1], in [2], in [3], in assay [4], in assay [5] and in assay [6] was inactive. Besides, the compound was classed as inactive in assay [7], in assay [8], in [9], in assay [10], in assay [11] and in assay [12]. For the same compound, the compound was classed as inactive in assay [13], in assay [14], in [16], in [17], in assay [18] and in assay [19]. The outcome in assay [20] was inactive. Besides, the AC50 in [15] is 28.9 µM (active).

Turning to `N#Cc1cccc(C#N)c1`, the compound was called inactive in assay [1], in assay [2], in [3], in assay [4], in [5] and in [6]. Besides, the outcome in assay [7], in [8], in assay [9], in assay [10], in [11] and in assay [12] was inactive. Also, the call in [13], in assay [14], in [15], in assay [16], in assay [17] and in assay [18] was inactive. Also, the compound was classed as inactive in [19] and in [20].
